Most compounds without a hit are left out; they make up all but 3.3% or so of the library.
NS1 inh: influenza NS1 inhibition | Potency, µM (series often up to 46.1 µM), without a hit: top-dose activity, positive = more growth | 270,000 compounds, 0.4% hits; calls by dose curve; also: actives are rising curves; nearly all actives have a fitted effect of over 50% in size
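Compounds were scored for reversing the slow growth caused by influenza A NS1 in S. cerevisiae, measured by optical density at 600 nm. Assay medium contained 2% galactose at pH 6.0; NS1-free yeast of the same strain were the positive control.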
Tb PYK inh: blocks Trypanosoma brucei pyruvate kinase; Q57TT1; TbPYK enzyme, Kinase-Glo Plus ATP luminescence, 45 min; Potency, µM (doses to about 76.8 µM), inactives show at the highest dose activity, negative = inhibition, usual class: inhibitors; 410,000 compounds, 0.12% hits; also: % is scaled to controls: 0 for no effect and ±100 for the full control effect; nearly all actives have a fitted effect of over 50% in size
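In this concentration-response screen, enzyme-free wells defined baseline while DMSO plates tracked drift. Each reaction combined TbPYK, substrate, compound and 130 uM ADP for 45 min at room temperature. Kinase-Glo Plus luminescence gave the signal.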
SARS PLpro yeast: blocks SARS-CoV papain-like protease in a yeast assay; S. cerevisiae expressing SARS-CoV PLpro, growth rescue; Potency, µM (titrated, usually from 32.9 µM), for the others: at the highest dose activity, positive = growth rescue, most hits filed as activators; 330,000 compounds, 0.19% hits; AID 485353; calls by dose curve; also: 0% is about no effect; nearly all actives have a fitted effect of over 55% in size
LmPK inh: inhibitors of Leishmania mexicana pyruvate kinase. 290,000 compounds, 0.37% hits. purified LmPK, Kinase-Glo ATP luminescence, 1 h. Q27686. Potency, µM (titrated, usually from 57.5 µM), for the others: at the top dose activity change, negative = inhibition, usual class: inhibitors; also: % is scaled to controls: 0 for no effect and ±100 for the full control effect
Target sequence (Q27686 whole entry, looked up): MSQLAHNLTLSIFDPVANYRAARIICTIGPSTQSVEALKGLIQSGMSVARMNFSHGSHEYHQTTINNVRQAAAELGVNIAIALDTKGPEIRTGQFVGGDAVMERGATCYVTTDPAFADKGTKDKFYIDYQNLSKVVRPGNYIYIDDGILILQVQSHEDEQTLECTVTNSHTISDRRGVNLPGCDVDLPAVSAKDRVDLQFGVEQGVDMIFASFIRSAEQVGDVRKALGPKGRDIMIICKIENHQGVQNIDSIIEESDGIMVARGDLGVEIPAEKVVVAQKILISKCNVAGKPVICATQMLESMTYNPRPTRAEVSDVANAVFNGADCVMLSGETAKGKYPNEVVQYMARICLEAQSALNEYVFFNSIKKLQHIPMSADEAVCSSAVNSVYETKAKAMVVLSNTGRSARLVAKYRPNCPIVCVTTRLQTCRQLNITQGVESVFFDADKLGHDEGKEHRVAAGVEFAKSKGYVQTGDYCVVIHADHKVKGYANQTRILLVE
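In 50 mM imidazole pH 7.2 with 7 mM MgCl2, LmPK (0.1 nM) turned over PEP (0.5 mM) and ADP (0.1 mM) for 1 h at room temperature. Luciferase read-out of ATP.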
RE007 growth inh: less growth of the S. pombe RE007 Vpr strain | AID 651644 | Potency, µM (titrated, usually from 92.2 µM), for the others: top-dose activity change, negative = less growth, actives largely listed as inhibitors | S. pombe RE007 Vpr strain, BacTiter-Glo ATP luminescence, 24 h | 360,000 compounds, 0.21% hits; active = well fitted falling curve with a large enough effect; inconclusive = small, poorly fitted or top-dose-only effect; inactive = no such curve, though single readings can be large or run the other way; also: % is scaled to controls: 0 for no effect and ±100 for the full control effect; nearly all actives have a fitted effect of over 50% in size
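Fission yeast strain RE007, carrying one chromosomally integrated HIV-1 vpr copy, was seeded at OD 0.01 in PMG+AL medium with 23 nL pinned compound. After 24 h at 30 °C and 99% humidity, viability was read by BacTiter-Glo luminescence.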
Sm TGR inh: inhibitors of Schistosoma mansoni thioredoxin glutathione reductase; Q962Y6; 360,000 compounds, 3% hits; AID 485364; Potency, µM (titrated, usually from 114 µM), for the others: at the top dose activity change, negative = inhibition, usual class: inhibitors; purified TGR, DTNB reduction, TNB absorbance 405 nm; also: % is scaled to controls: 0 for no effect and ±100 for the full control effect; nearly all actives have a fitted effect of over 60% in size
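TGR 20 nM + NADPH 100 uM (dispensed conc.), cpd preinc 15 min RT; start with NADPH (500 uM addition) then DTNB (15 mM addition). Kinetic TNB absorbance, 405 nm filter. Four-parameter Hill fit across titration.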
* marks the source's active call; other numbers are inactive results; u = inconclusive; x = no result shown; [ ] = dose if it differs, or a comment. Unless noted, calls follow the shape of the dose curve; as a rule, active = well fitted curve in the direction sought with a large enough effect; inconclusive = small, poorly fitted or top-dose-only effect, or another doubt; inactive = no such curve, though single readings can be large; an effect the other way counts as inactive or inconclusive. Potency is read from the fitted curve at half-maximal effect.

SMILES	NS1 inh	Tb PYK inh	SARS PLpro yeast	LmPK inh	RE007 growth inh	Sm TGR inh
CCOCCOC(=O)c1[nH]c2c(c1C)C(=O)CC(c1ccc(N(C)C)cc1)C2 (stereo unspecified)	-11.7%	-0.4%	-2.8%	-0.9%	13.5%	-10.6%
CC(C)(C)NC(=O)CN1CCN(C(=O)CCl)CC1	x	5.1%	1.5%	-0.2%	-14.7%	44.7µM*
O=C1CC(SCc2nc3ccccc3[nH]2)C(=O)N1c1cccc(F)c1 (stereo unspecified)	9.1%	-7.0%	-26.2%	2.0%	31.6µM*	u
COc1ccc(NC(=O)C(c2ccccn2)N(C(C)=O)c2ccc(C)cc2)cc1 (stereo unspecified)	13.5%	3.7%	0.6%	-2.8%	-5.7%	-4.2%
CSC1=C(C#N)C(c2ccc(Cl)cc2)C2=C(CC(C)(C)CC2=O)N1 (stereo unspecified)	4.2%	2.9%	0.7%	5.7%	-5.8%	28.2µM*
Cc1cc(C)n(-c2ncc3c(n2)N(CCO)CCOC3=O)n1	-0.4%	0.9%	0.3%	2.3%	-4.2%	3.8%
CN(C(=O)CSc1nc2ccc(NC(=O)c3ccc(F)cc3)cc2s1)c1ccccc1	x	1.6%	x	x	x	-1.1%
CCOc1cc(NC(=S)NCCCN2CCOCC2)c(OCC)cc1NC(=O)c1ccco1	-2.1%	-9.0%	-0.3%	2.6%	3.0%	35.5µM*
C[N+]1(C)CCN(C[C@@](O)(c2ccccc2)C2CCCCC2)CC1	x	4.8%	x	x	x	x
CN1CCN(C(=O)/C=C/c2ccc([N+](=O)[O-])o2)CC1	-2.7%	-4.3%	1.8%	-1.2%	x	17.8µM*
C[C@H]1CN(CCO)CCN1c1ccccc1	-8.3%	x	x	x	x	x
CSc1ccc(/C=C2/C(C)=C(CC(=O)O)c3cc(F)ccc32)cc1	x	1.2%	x	x	x	x
Cc1ccccc1C(=O)NC(=S)Nc1ccc(N2CCOCC2)cc1	x	0.0%	-2.9%	9.9%	-1.8%	u
Cc1ccc(-n2nnnc2C(=Cc2ccc(N(C)C)cc2)c2nnnn2-c2ccc(C)cc2)cc1	23.3%	1.6%	-5.4%	5.5%	2.7%	-1.5%
CC(=O)N1CN(Cc2ccccn2)Cc2c1sc1c2CCCC1	-1.2%	-12.5%	-6.4%	2.2%	-7.2%	39.8µM*
CCn1c(=O)c2sccc2n2c(CCCC(=O)N3CCN(c4ccc(F)cc4)CC3)nnc12	x	0.6%	x	x	x	-2.9%
O=C1c2ccccc2C(O)N1c1ccc(Cl)cc1 (stereo unspecified)	-11.5%	-3.0%	2.2%	-2.4%	-10.0%	-0.6%
CC(C)Oc1ccc(CNC(=O)c2ccc(CS(=O)Cc3ccccc3Cl)o2)cc1 (stereo unspecified)	x	0.3%	x	x	x	44.7µM*
COc1ccccc1NC(=O)C1=C(C)NC(SCC(=O)Nc2ccc(C(=O)O)cc2)=C(C#N)C1c1cccs1 (stereo unspecified)	6.8%	-26.0%	4.9%	6.6%	-2.3%	44.7µM*
Cc1ccc(/C=C/C(=O)O)cc1S(=O)(=O)Nc1ccc(C(=O)O)cc1	5.7%	-5.4%	1.2%	0.0%	3.8%	35.5µM*
Cc1ccc(-n2c(Cn3nc(C(F)(F)F)cc3C)n[nH]c2=S)cc1	2.1%	10µM*	-5.2%	-20.7%	4.9%	9.1%
CCOC(=O)c1c(NC(C)=O)c2c3c(sc2n1Cc1cccc(Cl)c1)CCCC3	x	-1.8%	x	x	x	7.0%
COc1ccc(C(=O)NCC(c2ccc3c(c2)OCO3)N2CCN(c3ccccc3F)CC2)cc1 (stereo unspecified)	x	-8.1%	x	x	x	1.7%
Nc1nc(C(=O)N2CCOCC2)nn1S(=O)(=O)c1ccc(Cl)cc1	u	-17.8%	-1.3%	-8.3%	-4.4%	0.1%
COc1ccc(CCNC(=O)CS(=O)Cc2nc(-c3ccccc3F)oc2C)cc1OC (stereo unspecified)	11.4%	-8.6%	-2.6%	-5.7%	-6.1%	u
SMILES	NS1 inh	Tb PYK inh	SARS PLpro yeast	LmPK inh	RE007 growth inh	Sm TGR inh
CS[C@@H](CC(=O)O)C(=O)O	-2.0%	x	x	x	x	x
N#C/C(=C/c1ccc(N2CCOCC2)o1)c1ccc(Cl)cc1	-52.4%	u	-16.0%	-1.2%	u	1µM*
COc1ccc(/[N+]([O-])=C/c2ccoc2)cc1	x	-21.8%	0.1%	x	-5.4%	5.01µM*
C/C(CCc1oc2ccc(Br)cc2c1-c1ccc(C)o1)=N/O	-20.9%	-10.4%	-14.7%	0.4%	-16.6%	39.8µM*
O=C(CCc1nnc(Cc2ccc3c(c2)OCO3)o1)NCc1nc2ccccc2s1	0.0%	-7.3%	0.1%	4.3%	-8.7%	28.2µM*
O=[N+]([O-])c1ccc(Cl)c(CNc2ncnc3c2ncn3[C@@H]2CCCCO2)c1	-5.5%	x	x	x	x	x
CCCC(=O)C1=C(O)C(C(=O)OC)C(C)(C)CC1=Nc1ccccc1 (stereo unspecified)	-43.0%	-11.3%	0.7%	-8.3%	14.2%	1.6%
COc1ccc(-c2cc(=O)[nH][nH]2)cc1OC	26.1%	-1.8%	10.9%	4.0%	5.3%	14.7%
COc1ccc(Cl)cc1C(=O)NCc1ccco1	-29.5%	6.5%	-6.2%	0.7%	-4.6%	44.7µM*
CC(=O)c1ccc(-n2c(CCC(=O)O)ccc2-c2ccc(Br)cc2)cc1	-6.7%	-8.0%	-0.3%	-1.7%	1.5%	u
CCOC(=O)CCn1c(=O)c2cccn2c2cccnc21	x	1.4%	x	x	x	0.5%
CCOC(=O)c1ccccc1NC(=O)CSc1ncc2c(n1)-c1ccccc1N(CC)S2(=O)=O	x	0.5%	x	x	x	12.8%
O=C(COc1ccc(/C=C\[N+](=O)[O-])cc1)N1CCOCC1	x	-13.7%	-1.0%	7.3%	-7.0%	22.4µM*
CN(C(=O)CSc1nc2ccc(NC(=O)CCc3ccccc3)cc2s1)c1ccccc1	x	1.2%	x	x	x	-10.4%
CCc1ccccc1NC(=O)Cn1c(C(=O)OC)cc2oc(C)cc21	x	-3.4%	x	x	x	-15.5%
O=C(c1ccc2c3n(nc2c1)-c1ccccc1CO3)N1CCOCC1	1.7%	17.8µM*	-15.9%	14.1µM*	u	-1.0%
C=CC1=C2C=C(C3CC3)N(CCCOC(C)C)C=C2C(=O)C(C)(OC(=O)c2ccco2)C1=O (stereo unspecified)	x	x	x	-2.1%[11.5 µM]	x	x
CCC(C)Sc1oc(-c2ccco2)nc1S(=O)(=O)c1ccc(C)cc1 (stereo unspecified)	x	4.3%	x	x	x	14.6%
Cc1ccc(S(=O)(=O)N2CN(Cc3ccco3)c3nc4ccccc4nc32)cc1	8.9%	-4.0%	-11.2%	2.3%	-2.8%	22.4µM*
CC(=O)ON=C1C=CC(=C(C#N)c2ccccc2)C=C1	x	u	x	x	3.98µM*	x

Screening results: PubChem, National Center for Advancing Translational Sciences (NCATS)
